Records with an inconclusive call do not appear. Active and inactive are the calls of the source. Cut-off read from the data, not from the text of the source, unless noted: active = parasite load remaining mostly below about 12% (no sharp cut-off); inactive = mostly above about 10%.

A word on the viability: it is a read-out of living cells in per cent, often relative to untreated cells.

Assay [1] addresses ATP-dependent translocase ABCB1 (Homo sapiens) (UniProt P08183). The assay is described as follows: MDR1 (ABCB1) efflux transporter inhibition, cell-based (AID 377; in the data active = fluorescence slope change above about 50%). As to conditions: MDR1-expressing cells, fluorescent substrate accumulation slope; stronger effect = higher value; concentration not given here.
The nature of assay [2]: hESC survival regulators, cell-based (AID 493140; call rule not given here;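 note: cells exposed to compounds for four days before counting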). To be noted: human embryonic stem cell survival screen; stronger effect = higher value.
Assay [3] is described as follows: liver-stage malaria parasite growth inhibition, primary screen, cell-based, HepG2, luciferase luminescence, HepG2 viability (AID 624349).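 Note: 100% = mean of DMSO negative control wells on the same plate.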 As to conditions: P. berghei liver stage in HepG2, luciferase luminescence, concentration not given here; parasite load remaining: stronger effect = lower value; viability: measured here: HepG2 viability without parasites.

Chain of ATP-dependent translocase ABCB1 (Homo sapiens) (P08183 whole entry, looked up): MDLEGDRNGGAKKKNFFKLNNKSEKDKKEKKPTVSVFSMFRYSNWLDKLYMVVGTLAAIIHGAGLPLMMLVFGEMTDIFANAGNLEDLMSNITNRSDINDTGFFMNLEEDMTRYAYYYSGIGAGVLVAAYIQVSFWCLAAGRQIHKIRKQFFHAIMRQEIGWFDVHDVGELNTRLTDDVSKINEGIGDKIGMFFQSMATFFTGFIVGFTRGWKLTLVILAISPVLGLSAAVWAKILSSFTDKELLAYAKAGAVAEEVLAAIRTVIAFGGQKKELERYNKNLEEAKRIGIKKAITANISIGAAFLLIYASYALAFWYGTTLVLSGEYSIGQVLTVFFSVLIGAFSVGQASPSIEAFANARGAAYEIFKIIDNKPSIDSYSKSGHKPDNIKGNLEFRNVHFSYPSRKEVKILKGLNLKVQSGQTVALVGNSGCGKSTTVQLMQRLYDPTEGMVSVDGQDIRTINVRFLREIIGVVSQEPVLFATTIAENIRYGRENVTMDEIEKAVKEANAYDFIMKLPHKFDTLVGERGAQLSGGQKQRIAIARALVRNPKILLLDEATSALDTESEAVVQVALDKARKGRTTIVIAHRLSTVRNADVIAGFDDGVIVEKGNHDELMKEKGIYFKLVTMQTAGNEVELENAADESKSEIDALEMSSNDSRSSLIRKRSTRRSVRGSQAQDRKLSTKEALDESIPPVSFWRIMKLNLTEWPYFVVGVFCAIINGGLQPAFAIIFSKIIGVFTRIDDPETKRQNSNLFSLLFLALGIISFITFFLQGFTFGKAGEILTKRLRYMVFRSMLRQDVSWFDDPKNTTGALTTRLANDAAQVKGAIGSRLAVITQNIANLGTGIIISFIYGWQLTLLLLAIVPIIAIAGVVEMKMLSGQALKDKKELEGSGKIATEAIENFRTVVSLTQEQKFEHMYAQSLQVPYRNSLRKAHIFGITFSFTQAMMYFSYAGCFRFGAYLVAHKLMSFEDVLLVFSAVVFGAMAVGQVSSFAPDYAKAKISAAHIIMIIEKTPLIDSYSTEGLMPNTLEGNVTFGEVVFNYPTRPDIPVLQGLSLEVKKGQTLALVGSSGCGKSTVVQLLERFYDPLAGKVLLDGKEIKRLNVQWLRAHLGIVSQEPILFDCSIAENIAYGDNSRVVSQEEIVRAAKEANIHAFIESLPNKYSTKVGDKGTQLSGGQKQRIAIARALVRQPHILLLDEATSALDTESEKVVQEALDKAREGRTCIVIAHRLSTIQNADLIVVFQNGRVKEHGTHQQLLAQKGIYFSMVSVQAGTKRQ

With `NCC[C@H](O)C(=O)NC1CC(N)C(OC2OC(CN)C(O)C(O)C2O)C(O)C1OC1OC(CO)C(O)C(N)C1O` (stereo partly drawn), the fluorescence slope change in assay [1] is 13.3% (inactive). For the same molecule, the survival in assay [2] was 1.75 (inactive). Besides, in assay [3], the parasite load remaining was 68.1% (inactive) and the viability was determined as 76.6%.

With `COc1cc(Br)c(CC2c3cc(OC)c(OC)cc3CCN2C)cc1OC` (stereo not drawn), the fluorescence slope change in assay [1] is 9.4% (inactive).

For `c1ccc2c(c1)CN1CCCCC1=N2`, the fluorescence slope change in assay [1] was 0.4% (inactive).

As to `CC1O[C@H](O[C@]2(O[C@H]3CC[C@@]4(C)C(=CC[C@H]5[C@@H]6C[C@H]7[C@H]([C@H](C)[C@H]8CC[C@H](C)CN87)[C@@]6(C)CC[C@@H]54)C3)C[C@@H](O[C@@H]3OC(CO)[C@@H](O)[C@@H](O)C3O)[C@@H](O)C(CO)O2)C(O)[C@@H](O)[C@H]1O` (stereo partly drawn), the fluorescence slope change in assay [1] was 75.1% (active). The survival in assay [2] was 4.89 (inactive). Besides, in assay [3], the parasite load remaining is 74.2% (inactive) and the viability is 82%.

On to `NCC1OC(OC2C(N)CC(N)C(O)C2O[C@@H]2O[C@H](CO)[C@H](OC3OC(CN)C(O)C(O)C3N)C2O)C(N)C(O)C1O` (stereo partly drawn), for which the fluorescence slope change in assay [1] was 78.1% (active).

For `COc1ccc(CC(N)C(=O)N[C@@H]2C(O)[C@H](n3cnc4c(N(C)C)ncnc43)O[C@@H]2CO)cc1` (stereo partly drawn), the fluorescence slope change in assay [1] is 10.7% (inactive). The survival in assay [2] is 0.083 (inactive). In assay [3], the parasite load remaining was 13.2% (inactive) and the viability is 14.9%.

`COC(=O)C1=CO[C@@H](C)[C@@H]2CN3CCc4c([nH]c5ccccc45)C3C[C@H]12` (stereo partly drawn): in assay [2], the survival is 5.92 (inactive). For the same molecule, in assay [3], the parasite load remaining was 62.4% (inactive) and the viability stood at 77.2%.

Turning to `CN1CCC23c4ccccc4NC1C21CCN(C)C3Nc2ccccc21`, in assay [2], the survival is 4.92 (inactive). In assay [3], the parasite load remaining is 79.4% (inactive) and the viability is 76.7%.

In the case of `Nc1c2ccccc2nc2c(O)cccc12`, in assay [2], the survival is 5.5 (inactive). Further, in assay [3], the parasite load remaining is 80.8% (inactive) and the viability turned out to be 77.4%.

On to `Nc1nc(Nc2ccc(S(N)(=O)=O)cc2)nn1C(=S)Nc1c(F)cccc1F`, for which, in assay [3], the parasite load remaining is 8.25% (active) and the viability came out at 93.1%.

Regarding `Cc1cc2ncc(-c3ccccc3)nc2cc1C`, in assay [2], the survival was 100 (inactive). Further, in assay [3], the parasite load remaining is 40.3% (inactive) and the viability is 74.4%.

As for `CC[C@H]1OC(=O)[C@H](C)[C@@H](O[C@H]2C[C@@](C)(OC)[C@@H](O)[C@H](C)O2)[C@H](C)[C@@H](O[C@H]2O[C@H](C)C[C@H](N(C)C)[C@H]2O)[C@](C)(O)C[C@@H](C)C(=O)[C@H](C)[C@@H](O)[C@]1(C)O`, the survival in assay [2] is 35.4 (inactive). In assay [3], the parasite load remaining is 97.5% (inactive) and the viability stood at 81.9%.

As to `CC(=O)NC1[C@@H](O)OC(CO)[C@@H](O)[C@H]1O[C@H](C)C(=O)O` (stereo partly drawn), the survival in assay [2] is 11.5 (inactive). Besides, in assay [3], the parasite load remaining was 82.1% (inactive) and the viability was 76.2%.

As to `CC(C)CC(=O)NC(C(=O)N[C@H](C(=O)NC(CC(C)C)[C@@H](O)CC(=O)N[C@@H](C)C(=O)NC(CC(C)C)[C@@H](O)CC(=O)O)C(C)C)C(C)C` (stereo partly drawn), the survival in assay [2] was 5.42 (inactive). In assay [3], the parasite load remaining is 67.7% (inactive) and the viability was 80.5%.

Turning to `CC1Cc2ccccc2N1NC(=O)c1ccc(Cl)c(S(N)=O)c1` (stereo not drawn), in assay [2], the survival is 17.1 (inactive). Also, in assay [3], the parasite load remaining is 50.9% (inactive) and the viability stood at 94.8%.

Take `CC(=O)NC(CC(=O)O)C(=O)O` (stereo not drawn): the survival in assay [2] is 11.8 (inactive). Besides, in assay [3], the parasite load remaining was 89% (inactive) and the viability turned out to be 77%.

Turning to `CC(C)(CO)[C@H](O)C(=O)NCCC(=O)O`, the survival in assay [2] was 19.5 (inactive). Also, in assay [3], the parasite load remaining was 85.1% (inactive) and the viability turned out to be 77.3%.

As to `C=C1CC[C@@H](O)C/C1=C/C=C1\CCC[C@]2(C)[C@@H]([C@H](C)CCCC(C)C)CC[C@@H]12`, the survival in assay [2] was 15.8 (inactive). Further, in assay [3], the parasite load remaining is 79.3% (inactive) and the viability was determined as 76%.

Regarding `C=C1CC[C@@H](O)C/C1=C/C=C1\CCC[C@]2(C)[C@@H]([C@H](C)/C=C/[C@@H](C)C(C)C)CC[C@@H]12`, in assay [2], the survival was 8.25 (inactive). Besides, in assay [3], the parasite load remaining was 66.4% (inactive) and the viability was 88.3%.

In the case of `O=C(c1cc2cc(O)ccc2[nH]1)c1cc2cc(O)ccc2[nH]1`, in assay [3], the parasite load remaining is 37.2% (inactive) and the viability is 97.4%.

Take `COc1cc(OC)c2c(c1Cl)O[C@]1(C2=O)C(OC)CC(=O)C[C@H]1C` (stereo partly drawn): the survival in assay [2] was 13.2 (inactive). In addition, in assay [3], the parasite load remaining is 83.9% (inactive) and the viability amounted to 93.9%.

As for `CCOC(=O)[C@@H](CCc1ccccc1)NC(C)C(=O)N1CCC[C@@H]1C(=O)O` (stereo partly drawn), the survival in assay [2] is 25.8 (inactive). Moreover, in assay [3], the parasite load remaining was 94.8% (inactive) and the viability came to 91.7%.

In the case of `C=CC1=C(C(=O)O)N2C(=O)[C@@H](NC(=O)/C(=N/OCC(=O)O)c3csc(N)n3)[C@H]2SC1` (stereo in doubt), the survival in assay [2] is 5.58 (inactive). In assay [3], the parasite load remaining is 92.8% (inactive) and the viability is 73.2%.

Turning to `NCC1OC(COC[C@@H]2C(O)[C@H](OC3C(O)C(N)CC(N)C3OC3OC(CN)C(O)C(O)C3N)O[C@@H]2CO)C(N)C(O)C1O` (stereo partly drawn), the survival in assay [2] is 12.3 (inactive). Also, in assay [3], the parasite load remaining is 91.3% (inactive) and the viability was 89.7%.

As for `O=C(N[C@H](CO)[C@@H](O)c1ccc([N+](=O)[O-])cc1)C(Cl)Cl`, the survival in assay [2] is 26.4 (inactive). For the same molecule, in assay [3], the parasite load remaining was 100% (inactive) and the viability came out at 91.7%.

Consider `C[C@H]1[C@H](C)CC[C@]2(C(=O)O)CC[C@]3(C)C(=CCC4[C@@]5(C)CC[C@H](O)C(C)(C)[C@@H]5CC[C@]43C)[C@H]12` (stereo partly drawn), for which the survival in assay [2] is 11.2 (inactive). For the same molecule, in assay [3], the parasite load remaining is 107% (inactive) and the viability stood at 92.7%.

The values are drawn from PubChem BioAssay.
